Values joined by “and” are separate entries in the source; they are usually repeats but may differ in a detail not shown here. Equal entries are not always repeated. Records with an inconclusive call do not appear. Where a structure was tested more than once in an assay, its records may differ in their call. Active and inactive are the calls of the source. The call rests on the fitted dose curve; in most records, active means well fitted curve in the direction sought with a large enough effect; inconclusive means small, poorly fitted or top-dose-only effect, or another doubt; inactive means no such curve, though single readings can be large; an effect the other way counts as inactive or inconclusive.
Tests used:
[1] = qHTS Screen of the MIPE 4.0 Collection Against Ewings Sarcoma (RDES) (AID 1259252); further: nearly all actives have a fitted effect of over 35% in size; further: potency means the concentration at half of the fitted maximal effect
Method in brief: (§1)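 Here, cells in 5% FBS RPMI were exposed for two days (48 h) to compound dilutions added four hours after plating. ATP-based CellTiter-Glo luminescence measured viability, normalized to vehicle and no-cell blanks.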

[2] = qHTS Screen of the MIPE 4.0 Collection Against Ewings Sarcoma (TC71) (AID 1259253); further: nearly all actives have a fitted effect of over 40% in size; further: potency means the concentration at half of the fitted maximal effect
Method in brief: as §1

[3] = qHTS Screen of the MIPE 4.0 Collection Against Ewings Sarcoma (EW8) (AID 1259255); further: potency means the concentration at half of the fitted maximal effect; nearly all actives have a fitted effect of over 35% in size
Method in brief: as §1

[4] = qHTS Screen of the MIPE 4.0 Collection Against Ewings Sarcoma (TC32) (AID 1259256); further: nearly all actives have a fitted effect of over 45% in size; further: potency means the concentration at half of the fitted maximal effect
Method in brief: as §1

[5] = P-glycoprotein substrates identified in KB-8-5-11 adenocarcinoma cell line, qHTS therapeutic library screen (AID 1346987); further: nearly all actives have a fitted effect of over 65% in size; further: potency means the concentration at half of the fitted maximal effect; on activity change, negative = cytotoxicity: series mostly up to about 44 µM; on the % scale 0 is the no-effect control and ±100 the full control effect
Method in brief: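 Compounds are pinned in dose-response onto KB-8-5-11 cells (500 cells/well, colchicine-free medium) and left 72 h at 37 degree C. CellTiter-Glo luminescence then yields AC50 values.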

[6] = qHTS assay for measurement of the activity of small molecule inhibitors on Zika virus induced Caspase-3 activity in human astrocytoma cells (AID 1224859);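 further: plate controls were ZIKV-infected untreated cells for no effect and uninfected cells for full effect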
Method in brief: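 A cell-based luminescent caspase-3/7 assay used SNB-19 cells infected with ZIKV (2 FFU/cell) for 6 h following 1 h compound pretreatment.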

[7] = NS1 protein of Zika virus - qHTS assay to identify small molecule inhibitors in human HEK 293 cells (AID 1347053); further: nearly all actives have a fitted effect of over 55% in size; further: potency means the concentration at half of the fitted maximal effect
Method in brief: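 In this cell-based screen, HEK 293 cultures received compound for one hour before Zika MR766 at MOI = 0.5. NS1 was quantified 24 hours later by TR-FRET, normalized to virus-free wells and infected wells.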

[8] = Identifying Small Molecule Inhibitors of Pancreatic Cancer Stem Cells (A278, Adherent) (AID 1259361); further: nearly all actives have a fitted effect of over 35% in size
Method in brief: (§2)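 Luminescent ATP readout (CellTiter-Glo) quantifies surviving cells after a 48 h drug incubation. Normalization uses DMSO wells as no inhibition and media-only wells as full inhibition; bortezomib served as positive control.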

[9] = Identifying Small Molecule Inhibitors of Pancreatic Cancer Stem Cells (SN12C, Spheroid) (AID 1259360); details: Potency: SN12C spheroid viability; further: potency means the concentration at half of the fitted maximal effect
Method in brief: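 Endpoint: ATP-based luminescence, 48 h drug exposure. Bortezomib at 9.2 uM final as full-kill control; DMSO vehicle as negative control; activity normalized between vehicle and cell-free wells.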

[10] = P-glycoprotein substrates identified in KB-3-1 adenocarcinoma cell line, qHTS therapeutic library screen (AID 1346986); further: nearly all actives have a fitted effect of over 60% in size;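 further: potency means the concentration at half of the fitted maximal effect; potency is for cytotoxicity meaning loss of cell viability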
Method in brief: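 72 h cell-killing screen, 500 cells/well, CellTiter-Glo luminescence. Paired lines KB-3-1/KB-8-5-11; P-gp dependence checked by tariquidar co-treatment and HEK-293 MDR-19 versus empty-vector cells.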

[11] = Identifying Small Molecule Inhibitors of Pancreatic Cancer Stem Cells (SN12C, Adherent) (AID 1259358);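 further: potency means the concentration at half of the fitted maximal effect; cell survival measured after 48 h of compound exposure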
Method in brief: as §2

[12] = Identifying Small Molecule Inhibitors of Pancreatic Cancer Stem Cells (Panc1, Spheroid) (AID 1259359);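 further: potency means the concentration at half of the fitted maximal effect; compound exposure lasted 48 h before reading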
Method in brief: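 Cytotoxicity read by CellTiter-Glo luminescence after 48 h compound exposure at 37C; percent activity scaled between DMSO-treated cells and cell-free wells. Spheroid formats used cells pre-formed 14 days in stem cell media on hydrogel.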

C=CC(=O)N1CCC[C@@H](n2nc(-c3ccc(Oc4ccccc4)cc3)c3c(N)ncnc32)C1
Potency [1]: 20900 nM (active) | Potency [2]: 29600 nM (active) | Potency [3]: 23500 nM (active) | Potency [4]: 18700 nM (active)

Cc1cc(Nc2cc(CN3CCOCC3)c3nc(C)c(Cc4ccc(Cl)cc4F)n3n2)n[nH]1
Potency [1]: 16600 nM (active) | Potency [2]: 14800 nM (active) | Potency [5]: 13.2 µM (active) and 16.4 µM (active)

C[C@@H]1COC(Nc2ccc3ncnc(Nc4ccc(OCc5nccs5)c(Cl)c4)c3c2)=N1
Potency [6]: inactive | Potency [1]: 2640 nM (active) | Potency [2]: 3720 nM (active) | Potency [4]: 10500 nM (active) | Potency [5]: 20.9 µM (active)

OCCCNc1cc(-c2ccnc(Nc3cccc(Cl)c3)n2)ccn1
Potency [6]: inactive | Potency [1]: 166 nM (active) | Potency [2]: 118 nM (active) | Potency [4]: 166 nM (active) | Potency [5]: 83.3 nM (active) and 146 nM (active) | Potency [7]: 418 nM (active)

CCC[C@H](NC(=O)C(C#N)=Cc1cccc(Br)n1)c1ccccc1
Potency [6]: inactive | Potency [1]: 7430 nM (active) | Potency [2]: 7430 nM (active) | IC50 (viability decrease) [8]: 26400 nM (active) | Potency [5]: 18.7 µM (active) | Potency [7]: 14800 nM (active)

C[C@@]12O[C@@H](C[C@]1(O)CO)n1c3ccccc3c3c4c(c5c6ccccc6n2c5c31)CNC4=O
Potency [6]: inactive | Potency [1]: 1180 nM (active) | Potency [2]: 590 nM (active) | Potency [4]: 332 nM (active) | Potency [9]: 23500 nM (active) | IC50 (viability decrease) [8]: 1660 nM (active) | Potency [10]: 206 nM (active) | Potency [5]: 2.35 µM (active) and 1.46 µM (active) | Potency [7]: 2640 nM (active)

CCS(=O)(=O)c1cccc(-c2cc(C(=O)NC3CCN(C)CC3)c(C)c3[nH]c4ncc(C)cc4c23)c1
Potency [6]: inactive | Potency [1]: 743 nM (active) | Potency [2]: 3320 nM (active) | Potency [4]: 235 nM (active) | Potency [5]: inactive | Potency [7]: 13200 nM (active)

CC1COC2(CCN(c3nc(=O)c4cc(C(F)(F)F)cc([N+](=O)[O-])c4s3)CC2)O1 (centres undefined)
Potency [6]: inactive | Potency [1]: inactive | Potency [2]: inactive | Potency [4]: inactive | Potency [5]: inactive | Potency [7]: inactive

O=C(CCCCCCNC(=O)c1cnc(N(c2ccccc2)c2ccccc2)nc1)NO
Potency [6]: inactive | Potency [1]: 5900 nM (active) | Potency [2]: 5900 nM (active) | Potency [4]: 5260 nM (active) | Potency [7]: inactive

Nc1nc(NCCNc2ncc(-n3ccnc3)c(-c3ccc(Cl)cc3Cl)n2)ccc1[N+](=O)[O-]
Potency [6]: inactive | Potency [1]: 833 nM (active) | Potency [2]: inactive | Potency [4]: 9350 nM (active) | Potency [10]: inactive | Potency [5]: inactive | Potency [7]: inactive

CC(C)CC(=O)Nc1n[nH]c2c1CN(C(=O)C1CCN(C)CC1)C2(C)C
Potency [6]: inactive | Potency [1]: 296 nM (active) | Potency [2]: 743 nM (active) | Potency [4]: 833 nM (active) | Potency [5]: inactive | Potency [7]: 26400 nM (active)

CCCn1c(=O)c2[nH]c(-c3cnn(Cc4cccc(C(F)(F)F)c4)c3)nc2n(CC)c1=O
Potency [6]: inactive | Potency [1]: inactive | Potency [2]: inactive | Potency [4]: inactive | Potency [10]: inactive | Potency [5]: inactive | Potency [7]: inactive

O=C(Nc1ncc(-c2cc(C(F)F)nn2-c2c(Cl)cccc2Cl)s1)C1CC1
Potency [6]: inactive | Potency [1]: 418 nM (active) | Potency [2]: 743 nM (active) | Potency [4]: 469 nM (active) | Potency [5]: 662 nM (active) and 731 nM (active) | Potency [7]: 1050 nM (active)

COc1ccc(C=Cc2cc(OC)c(OC)c(OC)c2)cc1O
Potency [6]: inactive | Potency [1]: inactive | Potency [2]: inactive | Potency [11]: 2.6 nM (active) | Potency [9]: 2090 nM (active) | Potency [5]: 0.001 µM (active) | Potency [7]: inactive

CC(=O)c1c(C)c2cnc(Nc3ccc(N4CCNCC4)cn3)nc2n(C2CCCC2)c1=O
Potency [6]: inactive | Potency [1]: 18700 nM (active) | Potency [2]: 5260 nM (active) | activity change, negative = cytotoxicity [5]: 6.87% [at 5.11 µM] (inactive)

CCc1c2c(nc3ccc(O)cc13)-c1cc3c(c(=O)n1C2)COC(=O)[C@]3(O)CC
Potency [6]: inactive | Potency [1]: 2.1 nM (active) | Potency [2]: 2.3 nM (active) | Potency [4]: inactive | Potency [5]: 0.231 µM (active) | Potency [7]: 3.7 nM (active)

Cc1ccc(C(=O)Nc2cccc(C(F)(F)F)c2)cc1-c1ccc2nc(NCCN3CCOCC3)ncc2c1
Potency [6]: inactive | Potency [1]: 14800 nM (active) | Potency [2]: 14800 nM (active) | Potency [4]: 11800 nM (active) | Potency [10]: 8200 nM (active) | Potency [5]: 16.6 µM (active) and 11.6 µM (active)

CC(C)c1cnn2c(NCc3ccccc3)cc(N[C@@H](CO)[C@H](O)CO)nc12
Potency [6]: inactive | Potency [1]: 469 nM (active) | Potency [2]: 264 nM (active) | Potency [4]: 296 nM (active) | Potency [5]: 1.18 µM (active) and 4.61 µM (active) | Potency [7]: 526 nM (active)

CC(NCc1ccc2c(c1)nc(NC(=O)c1ccc(-c3cn[nH]c3)s1)n2CC(C)(C)O)C(C)(C)C (centres undefined)
Potency [1]: 469 nM (active) | Potency [2]: 332 nM (active) | Potency [3]: 469 nM (active) | Potency [4]: 372 nM (active) | Potency [11]: 296 nM (active) | Potency [12]: 166 nM (active) | Potency [9]: 469 nM (active) | Potency [5]: 4.18 µM (active)

COc1cc(-c2nn(C3CCC(N4CCN(C(C)=O)CC4)CC3)c3ncnc(N)c23)ccc1NC(=O)c1cc2ccccc2n1C (centres undefined)
Potency [6]: inactive | Potency [1]: 1870 nM (active) | Potency [2]: 2960 nM (active) | Potency [4]: 3720 nM (active) | Potency [5]: inactive and 20.6 µM (active) | Potency [7]: inactive

CCCNC(=O)Nc1ccc(Oc2ncnc3cc(OC)c(OC)cc23)cc1Cl
Potency [6]: inactive | Potency [1]: inactive | Potency [2]: inactive | Potency [4]: inactive | Potency [5]: inactive

From PubChem BioAssay (NCATS)
